Reference: PubChem BioAssay (Tox21)
Records with an inconclusive call do not appear. Where a call stands in place of a potency, no number is given. Activity calls are given as the source filed them. Unless noted, calls come from the whole dose curve; as a rule, active = well fitted curve in the direction sought with a large enough effect in the repeat runs; inconclusive = weak or mixed curves; inactive = no such curve, though single readings can be large; an effect the other way counts as inactive or inconclusive.

Target: Aryl hydrocarbon receptor (Homo sapiens) (UniProt P35869)
Sequence (P35869 whole entry, looked up): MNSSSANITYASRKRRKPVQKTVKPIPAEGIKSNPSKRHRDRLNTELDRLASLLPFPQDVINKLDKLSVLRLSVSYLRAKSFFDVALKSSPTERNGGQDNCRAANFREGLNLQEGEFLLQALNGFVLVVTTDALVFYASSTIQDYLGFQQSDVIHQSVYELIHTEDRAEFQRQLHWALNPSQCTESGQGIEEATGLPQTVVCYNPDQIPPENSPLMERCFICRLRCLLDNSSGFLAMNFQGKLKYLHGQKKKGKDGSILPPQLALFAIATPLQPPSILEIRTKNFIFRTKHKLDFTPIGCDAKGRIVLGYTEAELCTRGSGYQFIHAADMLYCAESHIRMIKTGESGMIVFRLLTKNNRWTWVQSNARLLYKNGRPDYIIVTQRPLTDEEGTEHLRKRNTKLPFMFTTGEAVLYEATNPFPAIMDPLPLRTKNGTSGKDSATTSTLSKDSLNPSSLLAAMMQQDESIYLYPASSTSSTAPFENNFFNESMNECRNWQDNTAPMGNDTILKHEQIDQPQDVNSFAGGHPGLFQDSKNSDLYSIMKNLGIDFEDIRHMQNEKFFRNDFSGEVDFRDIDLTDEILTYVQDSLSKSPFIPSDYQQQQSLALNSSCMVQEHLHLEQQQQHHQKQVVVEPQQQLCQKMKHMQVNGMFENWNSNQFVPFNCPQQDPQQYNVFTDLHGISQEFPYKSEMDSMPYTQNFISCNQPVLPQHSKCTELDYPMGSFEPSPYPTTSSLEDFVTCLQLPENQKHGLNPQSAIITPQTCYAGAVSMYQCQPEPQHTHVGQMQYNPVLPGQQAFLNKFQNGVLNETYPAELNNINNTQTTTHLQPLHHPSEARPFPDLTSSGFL
Assay: qHTS assay to identify small molecule that activate the aryl hydrocarbon receptor (AhR) signaling pathway (AID 743085); note: nearly all actives have a fitted effect of over 15% in size; note: potency is the fitted concentration of half-maximal effect;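 for activation: HG2L7.5c1 human HepG2 liver cells with stably integrated DRE-driven firefly reporter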
Conditions: HepG2 AhR-luc (HG2L7.5c1), luciferase, 24 h; series mostly up to 70.3 µM
In short: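 Compounds were tested in HepG2 hepatocellular carcinoma cells harbouring a stably integrated luciferase gene under control of 20 DREs. Increased reporter signal after 24 h treatment at 37C was taken as AhR activation.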

| Compound | Potency |
| --- | --- |
| CC(=O)c1ccc[nH]1 | inactive |
| CCO[Si](C)(CCCOCC1CO1)OCC (stereo not given) | inactive |
| COc1ccc(C2C(=O)c3ccccc3C2=O)cc1 | inactive |
| O=C(O)c1cc(Cl)cc(Cl)c1O | inactive |
| COc1ccc(-c2cc(=S)ss2)cc1 | 29.8 µM (active) |
| O=C(c1ccccc1)c1ccc(O)cc1 | inactive |
| O=C(Oc1ccccc1)c1ccc2ccccc2c1O | inactive |
| CC12CC3CC(C)(C1)CC(N)(C3)C2 | inactive |
| CCCCCCCCCCCCCC(=O)OCC(O)CO (stereo not given) | inactive |
| CNS(=O)(=O)c1cc(C(=O)N2CCC(CCN3C4CCC3CC(n3c(C)nc5ccccc53)C4)(c3cccc(F)c3)CC2)c(Cl)cc1F (stereo not given) | inactive |
| CC/C=C\C/C=C\C/C=C\CCCCCCCC(=O)OCC | inactive |
| CO[C@@H]1[C@@H](OC)[C@H](C)[C@@](O)(CC(=O)O)O[C@H]1[C@H](C)[C@H]1O[C@@]2(CC[C@@](C)([C@H]3CC[C@@](C)([C@@H]4O[C@@H]([C@H]5O[C@](C)(O)[C@H](C)C[C@@H]5C)C[C@@H]4OC4C[C@H](OC)[C@@H](OC)[C@H](C)O4)O3)O2)C[C@H](O)[C@H]1C (stereo not given in full) | inactive |
| O=S(=O)(Cl)c1c(Cl)cccc1Cl | inactive |
| COc1ccc(-n2nc(C(F)F)cc2-c2ccc(S(C)=O)cc2)cc1 (stereo not given) | inactive |
| CC(=O)OC(C)C[N+](C)(C)C (stereo not given) | inactive |
| CCN(Cc1cccc(S(=O)(=O)O)c1)c1ccc(C(=C2C=CC(=[N+](CC)Cc3cccc(S(=O)(=O)O)c3)C=C2)c2ccc(O)cc2S(=O)(=O)[O-])cc1 | inactive |
| CC(C)(C(=O)c1cccnc1)c1cccnc1 | inactive |
| COc1ccc(C(=O)NCc2ccc(OCCN(C)C)cc2)cc1OC | inactive |
| Cc1cc(CCC(=O)OCCOCCOCCOC(=O)CCc2cc(C)c(O)c(C(C)(C)C)c2)cc(C(C)(C)C)c1O | inactive |
| CC(CO)(CO)C(=O)O | inactive |
| CC(C)OC(=O)c1ccccc1C(=O)OC(C)C | inactive |
| CC1C(C)(C)C2=C(C(=O)CCC2)C1(C)C (stereo not given) | inactive |
| CCCCCCCCCCCCCOS(=O)(=O)O | inactive |

System: not listed separately
Assay: qHTS assay to identify small molecule that activate the aryl hydrocarbon receptor (AhR) signaling pathway - cell viability counter screen (AID 743086); note: nearly all actives have a fitted effect of over 45% in size; note: potency is the fitted concentration of half-maximal effect
Conditions: HepG2-AhR-luc viability, CellTiter-Fluor, 24 h; series mostly up to 70.3 µM
In short: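 HepG2-AhR-luc (HG2L7.5c1) cells, 4000/well, were preincubated 5 h at 37C, exposed to compound in qHTS format for 24 hr at 37C, then given CellTiter-Fluor for 30 min; viability was read as fluorescence in the reporter wells.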

| Compound | Potency |
| --- | --- |
| CC(=O)c1ccc[nH]1 | inactive |
| CCO[Si](C)(CCCOCC1CO1)OCC (stereo not given) | inactive |
| COc1ccc(C2C(=O)c3ccccc3C2=O)cc1 | inactive |
| O=C(O)c1cc(Cl)cc(Cl)c1O | inactive |
| CCOC(=O)C(C)O (stereo not given) | inactive |
| O=C(c1ccccc1)c1ccc(O)cc1 | inactive |
| O=C(Oc1ccccc1)c1ccc2ccccc2c1O | inactive |
| CC12CC3CC(C)(C1)CC(N)(C3)C2 | inactive |
| CCCOC(=O)c1c(Cl)c(Cl)c(Cl)c(Cl)c1C(=O)OCCC | inactive |
| NC(=O)c1ccccc1[N+](=O)[O-] | inactive |
| CCCCCCCCCCCCCC(=O)OCC(O)CO (stereo not given) | inactive |
| Cc1ccc(NC(=O)N(C)C)cc1NC(=O)N(C)C | inactive |
| CC/C=C\C/C=C\C/C=C\CCCCCCCC(=O)OCC | inactive |
| O=S(=O)(Cl)c1c(Cl)cccc1Cl | inactive |
| CCOC(=O)c1c(N)sc2c1CCN(Cc1ccccc1)C2 | inactive |
| COc1ccc(-n2nc(C(F)F)cc2-c2ccc(S(C)=O)cc2)cc1 (stereo not given) | inactive |
| CCOC(=O)c1ccc(NC(=O)CN2CCCCC2)cc1 | inactive |

| Compound | Potency |
| --- | --- |
| CC1=CC[C@@H]2C[C@H]1C2(C)C | inactive |
| O=[N+]([O-])C1(Br)COCOC1 | inactive |
| CC(=O)OC(C)C[N+](C)(C)C (stereo not given) | inactive |
| FC(F)(F)C(F)(F)C(F)(F)C(F)(F)CCI | inactive |
| CCN(Cc1cccc(S(=O)(=O)O)c1)c1ccc(C(=C2C=CC(=[N+](CC)Cc3cccc(S(=O)(=O)O)c3)C=C2)c2ccc(O)cc2S(=O)(=O)[O-])cc1 | 16.6 µM (active) |
| CC(C)(C(=O)c1cccnc1)c1cccnc1 | inactive |
| COc1cc(OC)c2ccc(=O)oc2c1 | inactive |
| CC(C)C(O)C(C)(C)CO (stereo not given) | inactive |
| COc1ccc(C(=O)NCc2ccc(OCCN(C)C)cc2)cc1OC | inactive |
| Cc1cc(CCC(=O)OCCOCCOCCOC(=O)CCc2cc(C)c(O)c(C(C)(C)C)c2)cc(C(C)(C)C)c1O | inactive |
| CC(CO)(CO)C(=O)O | inactive |
| CC(C)OC(=O)c1ccccc1C(=O)OC(C)C | inactive |
| CC1C(C)(C)C2=C(C(=O)CCC2)C1(C)C (stereo not given) | inactive |
| CCCCCCCCCCCCCOS(=O)(=O)O | inactive |
| COc1cc(NC(C)CCCN)c2ncccc2c1 (stereo not given) | inactive |
| CCN(CC)CCOc1ccccc1C(=O)CCc1ccccc1 | inactive |

Target: Peroxisome proliferator-activated receptor gamma (Homo sapiens) (UniProt P37231)
Sequence (P37231 whole entry, looked up): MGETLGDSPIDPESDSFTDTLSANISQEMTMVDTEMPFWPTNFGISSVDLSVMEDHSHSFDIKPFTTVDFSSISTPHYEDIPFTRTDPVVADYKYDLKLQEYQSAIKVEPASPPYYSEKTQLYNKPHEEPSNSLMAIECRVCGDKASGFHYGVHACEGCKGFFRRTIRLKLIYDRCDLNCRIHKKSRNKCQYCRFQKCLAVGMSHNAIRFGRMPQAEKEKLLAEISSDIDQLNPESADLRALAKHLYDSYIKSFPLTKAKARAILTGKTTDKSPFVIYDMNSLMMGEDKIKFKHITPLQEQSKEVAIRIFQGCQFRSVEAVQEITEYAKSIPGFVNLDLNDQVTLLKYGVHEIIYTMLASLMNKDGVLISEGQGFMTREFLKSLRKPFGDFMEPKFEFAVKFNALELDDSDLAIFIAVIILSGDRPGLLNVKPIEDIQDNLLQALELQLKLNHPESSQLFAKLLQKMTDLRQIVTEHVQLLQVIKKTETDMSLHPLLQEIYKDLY
Assay: qHTS assay to identify small molecule agonists of the peroxisome proliferator-activated receptor gamma (PPARg) signaling pathway (AID 743094; active = well fitted activation curve with a large enough effect in the signal ratio in the repeat runs, not every such curve was filed as active; the % refers to the signal ratio)
Conditions: HEK293H PPARg-UAS-bla, beta-lactamase FRET ratio, 17 h; series mostly up to 57 µM
In short: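 GeneBLAzer PPARg UAS-bla HEK293H cells were plated, rested 5 h, then exposed to compounds for 17 h at 37C. Beta-lactamase activity was read by LiveBLAzer B/G FRET substrate fluorescence after 1 h at room temperature.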

| Compound | outcome |
| --- | --- |
| CC(=O)c1ccc[nH]1 | inactive |
| CCO[Si](C)(CCCOCC1CO1)OCC (stereo not given) | inactive |
| COc1ccc(C2C(=O)c3ccccc3C2=O)cc1 | inactive |
| O=C(O)c1cc(Cl)cc(Cl)c1O | inactive |
| O=C(c1ccccc1)c1ccc(O)cc1 | inactive |
| O=C(Oc1ccccc1)c1ccc2ccccc2c1O | inactive |
| CC12CC3CC(C)(C1)CC(N)(C3)C2 | inactive |
| CCCOC(=O)c1c(Cl)c(Cl)c(Cl)c(Cl)c1C(=O)OCCC | inactive |
| NC(=O)c1ccccc1[N+](=O)[O-] | inactive |
| Cc1ccc(NC(=O)N(C)C)cc1NC(=O)N(C)C | inactive |
| CO[C@@H]1[C@@H](OC)[C@H](C)[C@@](O)(CC(=O)O)O[C@H]1[C@H](C)[C@H]1O[C@@]2(CC[C@@](C)([C@H]3CC[C@@](C)([C@@H]4O[C@@H]([C@H]5O[C@](C)(O)[C@H](C)C[C@@H]5C)C[C@@H]4OC4C[C@H](OC)[C@@H](OC)[C@H](C)O4)O3)O2)C[C@H](O)[C@H]1C (stereo not given in full) | inactive |
| O=S(=O)(Cl)c1c(Cl)cccc1Cl | inactive |
| CCOC(=O)c1c(N)sc2c1CCN(Cc1ccccc1)C2 | inactive |
| COc1ccc(-n2nc(C(F)F)cc2-c2ccc(S(C)=O)cc2)cc1 (stereo not given) | inactive |
| CC1=CC[C@@H]2C[C@H]1C2(C)C | inactive |
| O=[N+]([O-])C1(Br)COCOC1 | inactive |
| FC(F)(F)C(F)(F)C(F)(F)C(F)(F)CCI | inactive |
| CCN(Cc1cccc(S(=O)(=O)O)c1)c1ccc(C(=C2C=CC(=[N+](CC)Cc3cccc(S(=O)(=O)O)c3)C=C2)c2ccc(O)cc2S(=O)(=O)[O-])cc1 | inactive |
| CC(C)(C(=O)c1cccnc1)c1cccnc1 | inactive |
| COc1cc(OC)c2ccc(=O)oc2c1 | inactive |
| CC(C)C(O)C(C)(C)CO (stereo not given) | inactive |
| COc1ccc(C(=O)NCc2ccc(OCCN(C)C)cc2)cc1OC | inactive |
| Cc1cc(CCC(=O)OCCOCCOCCOC(=O)CCc2cc(C)c(O)c(C(C)(C)C)c2)cc(C(C)(C)C)c1O | inactive |
| CC(CO)(CO)C(=O)O | inactive |
| CC(C)OC(=O)c1ccccc1C(=O)OC(C)C | inactive |
| COC(=O)C1=C(C)NC(C)=C(C(=O)OC(C)(C)CN(C)CCC(c2ccccc2)c2ccccc2)C1c1cccc([N+](=O)[O-])c1 (stereo not given) | inactive |
| CC1C(C)(C)C2=C(C(=O)CCC2)C1(C)C (stereo not given) | inactive |
| CCCCCCCCCCCCCOS(=O)(=O)O | inactive |
| COc1cc(NC(C)CCCN)c2ncccc2c1 (stereo not given) | inactive |
